Assay outcomes (PubChem)
A selection: hits, their analogues and other compounds. The true share with any hit is near 19%.
S-ASM inh = blocks human secretory acid sphingomyelinase | P17405 | placental ASM, HMU-PC fluorogenic substrate, 60 min | Potency, µM (doses to about 57.5 µM), inactives show at the highest dose activity change, negative = inhibition, usual class: inhibitors | 0.006% of 340,000 active | AID 504937; note: potency is the fitted concentration of half-maximal effect
Target sequence (P17405 47-631 limits assumed): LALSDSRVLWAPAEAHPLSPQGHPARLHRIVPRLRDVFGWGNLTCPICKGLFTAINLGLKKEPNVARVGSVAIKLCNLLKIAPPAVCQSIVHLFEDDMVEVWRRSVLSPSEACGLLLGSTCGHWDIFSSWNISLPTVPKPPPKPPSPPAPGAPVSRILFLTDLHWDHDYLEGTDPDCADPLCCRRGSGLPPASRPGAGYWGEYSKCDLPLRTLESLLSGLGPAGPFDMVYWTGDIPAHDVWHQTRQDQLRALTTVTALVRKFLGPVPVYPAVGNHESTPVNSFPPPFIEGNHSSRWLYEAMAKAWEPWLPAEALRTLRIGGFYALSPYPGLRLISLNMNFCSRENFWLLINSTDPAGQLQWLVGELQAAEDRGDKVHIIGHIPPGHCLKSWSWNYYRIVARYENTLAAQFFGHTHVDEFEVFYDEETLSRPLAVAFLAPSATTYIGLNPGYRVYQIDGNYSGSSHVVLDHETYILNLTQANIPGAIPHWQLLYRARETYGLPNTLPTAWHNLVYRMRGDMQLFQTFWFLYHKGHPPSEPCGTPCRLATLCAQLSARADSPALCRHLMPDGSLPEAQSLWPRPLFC
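Human placenta-derived ASM preincubated with compound 10 min at room temperature, then reacted with 9 uM (final) fluorogenic HMU-PC substrate for 60 min at 37 C. Stop solution raises pH to 10; fluorescence read at Ex 386/Em 447 nm.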
TGFb SMAD3 inh = blocks TGF-b signaling; HepG2 CAGA-GFP TGF-b/SMAD3 reporter, GFP fluorescence, 18 h; TGF-beta stimulated, 500 pg/mL final; Potency, µM (doses to about 46.1 µM), inactives show top-dose activity, negative = inhibition, actives largely listed as inhibitors; 1.2% of 410,000 active; AID 588855; note: potency is the fitted concentration of half-maximal effect; % is set by controls: 0 for no effect and ±100 for the full control effect; nearly all actives have a fitted effect of over 65% in size
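Using HEPG2 CAGA-GFP reporter cells at 1000 cells/well, we pinned test compounds, stimulated with recombinant TGF-beta (500 pg/mL final) and measured total well GFP after 18 h.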
IL-1B inflam inh = inflammasome signaling inhibition, IL-1 beta readout; THP-1 LPS/ATP IL-1B secretion, AlphaLISA, 16 h; active compounds read low; activity change, % at 57.5 µM; 4.7% of 360,000 active; in the data active = activity change below about -50%; inconclusive = mostly about -30% to -49%; note: % is set by controls: 0 for no effect and ±100 for the full control effect
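Secreted IL-1B measured by AlphaLISA bead assay after 16 h compound exposure of THP-1 cells; compounds (final up to 57.5 uM) added 1 h before LPS (250 ng/mL) and ATP (1.25 mM) stimulation; lower signal means less secretion.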
TDP1 cell CPT = growth inhibition of DT40 Tdp1-/-;hTDP1 cells with camptothecin (screen for TDP1 inhibitors). chicken DT40 Tdp1-/-;hTDP1 cells + 20 nM CPT, ATP luminescence, 48 h. Potency, µM (titrated, usually from 46.2 µM), inactives show at the highest dose activity change, negative = growth inhibition, hits mostly inhibitors. 12% of 420,000 active. AID 686979; note: potency is the fitted concentration of half-maximal effect; % is set by controls: 0 for no effect and ±100 for the full control effect; nearly all actives have a fitted effect of over 55% in size
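Chicken DT40 Tdp1-/- cells stably complemented with human TDP1 were seeded at 400 cells/well in medium containing 20 nM camptothecin, exposed to pin-transferred compounds, and grown at 37 °C for at least 48 hr. Viability was read as ATP luminescence.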
TDP1 cell noCPT = qHTS for Inhibitors of human tyrosyl-DNA phosphodiesterase 1 (TDP1): qHTS in cells in absence of CPT; DT40 Tdp1-/- hTDP1 cells, no CPT, ATP luminescence, 48 h; Potency, µM (titrated, usually from 46.2 µM), for inactives: at the top dose activity change, negative = growth inhibition, usual class: inhibitors; 15% of 420,000 active; AID 686978, 2013; note: potency is the fitted concentration of half-maximal effect; % is set by controls: 0 for no effect and ±100 for the full control effect; nearly all actives have a fitted effect of over 55% in size
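DT40 Tdp1-/-;hTDP1 cells, no CPT (DMSO vehicle only), 400 cells/well; compounds pin-transferred; ≥48 hr, 37 °C; CellTiter-Glo 30 min RT dark, luminescence read.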
HepG2 viability = counter-screen for TGF-b inhibitors: cytotoxicity in HepG2 cells; AID 588856; 0.76% of 410,000 active; Potency, µM (doses to about 46.1 µM), for the others: at the highest dose activity change, negative = cytotoxicity, hits mostly cytotoxic; HepG2 CAGA-GFP viability, ATP luminescence, 18 h; note: potency is the fitted concentration of half-maximal effect
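CellTiter-Glo luminescence gave cytotoxicity after 18 hours at 37 degrees C. The cells were HepG2 CAGA-GFP in 1% FBS DMEM, stimulated with 500 pg/mL TGF-beta after compound addition. %Activity was normalised to no-cell wells (complete cell-killing) and DMSO (no toxicity), and curves were fitted and classified.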
Active calls of the source: *; ? = inconclusive; nt = not tested or not shown. Unless noted, calls come from the whole dose curve; as a rule, active = well fitted curve in the direction sought with a large enough effect; inconclusive = small, poorly fitted or top-dose-only effect, or another doubt; inactive = no such curve, though single readings can be large; an effect the other way counts as inactive or inconclusive.

SMILES | S-ASM inh | TGFb SMAD3 inh | IL-1B inflam inh | TDP1 cell CPT | TDP1 cell noCPT | HepG2 viability
COc1ccccc1N(CC(=O)NC1CCCCC1)C(=O)c1cnn(C(C)C)c1 | 6% | 1% | 23 | ? | 2% | -17%
Cc1ccc(NC(=O)Nc2cc3c(cc2N2CCCCC2)n(C)c(=O)n3C)cc1Cl | nt | ? | nt | 16µM* | 7.3µM* | -9%
CC(=O)C1CCC2C3CC(O)C4CC(O)CCC4(C)C3CCC12C (stereo unspecified) | -3% | 11% | -13 | -13% | -17% | -1%
CCCCCN1C(=O)c2ccccc2[C@@]2(C(=O)OCC)Cc3cc(OC)ccc3[C@@H]12 | nt | nt | nt | 7.3µM* | 4.6µM* | nt
CC1(C)C(=O)CC[C@@]2(C)C1=CCC1C2CC[C@]2(C)C(=O)CCC12 (stereo partly specified) | -4% | 1% | 11 | 16µM* | ? | 1%
CC(=O)Nc1ccc(S(=O)(=O)N(C)CCOCc2ccccc2)cc1 | 5% | 2% | -13 | 23µM* | 18µM* | 6%
O=c1c2ccccc2nc(-c2ccoc2)n1-c1ccccc1Cl | -1% | -5% | -17 | 21µM* | 16µM* | -18%
Cc1noc(C)c1COc1ccc(C(=O)NCC2(N(C)C)CCCCC2)cc1 | nt | -6% | -2 | -12% | -5% | -22%
COc1cc(N2C(=O)CC(=O)NC2=O)cc(OC)c1OC | 1% | 13% | 11 | 16% | 7% | 6%
CC(=O)NCC1=C(c2cccc3ccccc23)C[C@@H]2CC[C@H]1N2Cc1ccco1 | nt | 0% | -11 | ? | ? | -27%
CCN(CC)c1ccc(C=NN2CCCCCC2)cc1 | 24% | 10% | -18 | ? | ? | -6%
Cc1c(C=O)c2ccccc2n1Cc1ccccc1F | -1% | 1.1µM* | 2 | 7% | -17% | -40%
COc1ccc(OCC(=O)N2CCN(Cc3cc(=O)n4nc(-c5ccccc5C)sc4n3)CC2)cc1 | nt | -38% | nt | 15µM* | 10µM* | -14%
COC(=O)C1=C(c2ccccc2)C[C@@H]2CC[C@H]1N2C(=O)NCc1ccc(C(F)(F)F)cc1 | 2% | -14% | -23 | ? | ? | -30%
COc1c(C)cc(C(=O)C2CCCN(Cc3cccc(C)n3)C2)cc1C (stereo unspecified) | 4% | ? | 19 | ? | 21µM* | -56%
COc1c(C)cc(Br)cc1C(=O)Nc1ccc(-c2nc3ncccc3o2)cc1 | nt | 6% | nt | 6.5µM* | 4.6µM* | -22%
C/C=C(\C)C(=O)N[C@@H](c1ccccc1)[C@@H](O)C(=O)O[C@H]1C[C@@]2(O)[C@@H](OC(=O)c3ccccc3)C3[C@](C)(C(=O)[C@H](OC(C)=O)C(=C1C)C2(C)C)[C@@H](O)C[C@H]1OC[C@@]31OC(C)=O (stereo partly specified) | -12% | -20% | 20 | 0.013µM* | 0.01µM* | -15%
C[C@@H]1OC(OC2C(OC3CC[C@@]4(C)C5CC=C6C7CC(C)(C)CC[C@@]7(C(=O)O)CCC6(C)C5(C)CCC4[C@]3(C)CO)OCC(O)C2O)C(O)C(O)C1O (stereo partly specified) | nt | nt | nt | ? | 16µM* | nt
O=C(CN1C(=O)c2ccccc2C1=O)N1CCN(c2nnc(-c3ccccc3)c3ccccc23)CC1 | 2% | -2% | 10 | -19% | ? | -8%
Cc1ccc(C(=O)Nc2nc3ccccc3n2CCN2CCCC2)cc1 | 8% | 13% | -14 | 15µM* | 13µM* | -8%
CC(C)C1(C)N=C(c2ncccc2C(=O)O)NC1=O (stereo unspecified) | -2% | -1% | 0 | -21% | 1% | -1%
